Rows were chosen to be rich in hits. Some 9% of all compounds tested hit in one or more screens of this group.
LMNA splice mod = LMNA splicing modulation. HeLa LMNA splicing GFP/RFP minigene ratio, 48 h. Potency, µM (doses to about 46.1 µM), for inactives: top-dose ratio change, negative = inhibition, most hits filed as inhibitors. 200,000 tested, 0.01% active. AID 1487; active = well fitted inhibition curve with a large enough effect in the signal ratio, with a control signal flat, not every such curve was filed as active; inconclusive = small, poorly fitted or top-dose-only effect, or effect the other way, or a change in a side signal; the % refers to the signal ratio
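S3 HeLa stable clones carrying a lamin A-EGFP splicing minigene plus DsRed2 were seeded at 600 cells/well in Opti-MEM with 2% FBS, pin-dosed and incubated 48 h at 37°C. Acumen cytometry (488 nm) gave the GFP/RFP total-intensity ratio.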
IMPase Li cell = membrane-permeable IMPase blocker, potentiated with lithium. CHO-M1 cells, IP1 TR-FRET (IP-One), carbachol + lithium. Potency, µM (doses to about 59.4 µM), inactives show at the highest dose activity, negative = IMPase inhibition, actives largely listed as inhibitors. 210,000 tested, 0.35% active;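 note: IP1 builds up when IMPase is blocked and the TR-FRET signal falls; plate controls were basal vehicle for no effect and high inhibitor control for full effect; nearly all actives have a fitted effect of over 50% in size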
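Concentration–response in CHO-M1 cells, lithium-potentiated; 30 min at 37C. IP1 detected by competitive TR-FRET after 10 min lysis at RT. Hill-fitted AC50.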
HPGD block = blocks human HPGD enzyme activity; P15428; purified HPGD, NADH fluorescence kinetic, PGE2 substrate; Potency, µM, without a hit: at the highest dose activity change, negative = inhibition, most hits filed as inhibitors; 150,000 tested, 4.3% active; AID 894; active = well fitted inhibition curve with a large enough effect, not every such curve was filed as active; inconclusive = small, poorly fitted or top-dose-only effect, or another doubt; inactive = no such curve, though single readings can be large or run the other way
Target sequence (P15428 whole entry, looked up): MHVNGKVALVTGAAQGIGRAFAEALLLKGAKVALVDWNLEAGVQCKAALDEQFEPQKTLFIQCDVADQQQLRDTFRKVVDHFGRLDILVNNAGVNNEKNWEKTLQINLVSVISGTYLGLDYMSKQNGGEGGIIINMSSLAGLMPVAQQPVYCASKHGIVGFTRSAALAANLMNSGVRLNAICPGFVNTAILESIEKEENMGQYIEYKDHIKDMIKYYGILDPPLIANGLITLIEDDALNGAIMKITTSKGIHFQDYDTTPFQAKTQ
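NADH formation kinetics: reaction with 30 uM PGE2 and 1 mM NAD+ (final), 20 nM enzyme, Tris-HCl pH 8 with Tween 20, after 15 min compound preincubation at room temperature. Fluorescence change, last versus first of five reads.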
Luc counter = Kinase-Glo luciferase inhibition (counter-screen). Q27757. Kinase-Glo luciferase, ATP luminescence, 8 min. Potency, µM (highest dose often 38.3 µM), without a hit: at the highest dose activity change, negative = inhibition, usual class: inhibitors. 200,000 tested, 0.28% active. AID 1379; note: nearly all actives have a fitted effect of over 60% in size
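Recombinant Kinase-Glo luciferase, 10 uM ATP (linear range), luciferin; imidazole pH 7.2 / KCl / MgCl2 / Tween / BSA buffer; 8 min RT; luminescence.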
ALDH1A1 block = blocks purified human ALDH1A1 activity; Purified ALDH1A1, NADH fluorescence, propionaldehyde substrate; 220,000 tested, 7.3% active; AID 1030; P00352; Potency, µM (series often up to 75.3 µM), for inactives: at the top dose activity, negative = inhibition, actives largely listed as inhibitors; active = well fitted inhibition curve with a large enough effect, not every such curve was filed as active; inconclusive = small, poorly fitted or top-dose-only effect, or another doubt; inactive = no such curve, though single readings can be large or run the other way;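 note: plate controls were no enzyme wells and a reference inhibitor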
Target sequence (P00352 whole entry, looked up): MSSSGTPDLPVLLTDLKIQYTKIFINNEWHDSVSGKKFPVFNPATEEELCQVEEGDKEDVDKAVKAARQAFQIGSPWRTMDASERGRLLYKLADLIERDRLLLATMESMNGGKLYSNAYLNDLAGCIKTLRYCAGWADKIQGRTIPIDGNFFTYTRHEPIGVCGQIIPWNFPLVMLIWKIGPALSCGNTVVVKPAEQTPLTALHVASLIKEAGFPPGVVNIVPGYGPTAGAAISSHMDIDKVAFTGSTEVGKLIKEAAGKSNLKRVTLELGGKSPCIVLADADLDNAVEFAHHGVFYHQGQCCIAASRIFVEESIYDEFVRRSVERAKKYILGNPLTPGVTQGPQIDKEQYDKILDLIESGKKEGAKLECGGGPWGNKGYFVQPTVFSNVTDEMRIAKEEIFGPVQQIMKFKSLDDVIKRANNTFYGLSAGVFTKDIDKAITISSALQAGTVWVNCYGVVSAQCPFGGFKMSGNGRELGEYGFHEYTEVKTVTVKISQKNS
* hit, by the source's call; ? = inconclusive; / = no result shown; [ ] = another dose, or the depositor's remark. Unless noted, calls come from the whole dose curve; as a rule, active = well fitted curve in the direction sought with a large enough effect; inconclusive = small, poorly fitted or top-dose-only effect, or another doubt; inactive = no such curve, though single readings can be large; an effect the other way counts as inactive or inconclusive. Unless noted, % is set by controls: 0 for no effect and ±100 for the full control effect; potency is the fitted concentration of half-maximal effect.

SMILES	LMNA splice mod	IMPase Li cell	HPGD block	Luc counter	ALDH1A1 block
CC(C)S(=O)(=O)CC(=O)c1ccc(Cl)cc1	15.4%[9.22 µM]	-9.1%	/	0.1%	-3.1%
CC(C)COc1nc2ccccc2c(=O)n1OCC(=O)O	-5.6%	3.8%	-10.4%	-1.7%	-1.9%
CC(=O)Nc1ccc2nc(-c3ccccn3)[nH]c2c1	16.9%	-24.4%[38.3 µM]	?	11.2µM*	?
c1ccc(CCC2CCCCN2Cc2nc(-c3ccc4c(c3)OCO4)no2)nc1 (stereo not drawn)	/	6.1%	/	/	-8.2%
CC1=C(C(=O)N(C)C)C(c2ccc(Cl)c(Cl)c2)NC(=O)N1 (stereo not drawn)	5.2%	-4.8%[38.3 µM]	-11.3%	-1.2%	-2.6%
O=C(CCC1CCCN(C(=O)Cn2cnnn2)C1)NCc1ccc(F)c(F)c1 (stereo not drawn)	/	/	/	/	-3.3%
COc1ccccc1CN(Cc1cc2cc(C)ccc2[nH]c1=O)Cc1nnnn1Cc1ccco1	8.2%	14.2%[38.3 µM]	?	-0.5%	?
N#Cc1ccc(CN2CCCC3(CCN(C(=O)c4ccncc4)CC3)C2)cc1	/	13.6%	-4.0%	-3.2%	-1.6%
O=C(Nc1cccc(F)c1)N1CCCC2(CCN(S(=O)(=O)c3ccccc3)CC2)C1	/	14.0%	-4.2%	-3.4%	-12.8%
COC(=O)[C@@H]1C[C@@]2(O)[C@H](O)[C@H](O)[C@H](O)C[C@H]2N1Cc1ccc(-c2ccccc2)cc1	/	-5.9%	-19.9%	-1.8%	?
CC(=O)SC[C@@H](Cc1ccccc1)C(=O)NCC(=O)OCc1ccccc1	-14.4%	6.7%	-2.4%	-2.6%[17.1 µM]	-12.7%[20.9 µM]
CCC(=O)Nc1ccccc1C(=O)OCc1ccc(C(=O)c2ccccc2)cc1	10.1%	9.8%[38.3 µM]	14.1µM*	-1.1%	?
O=C1c2ccccc2-c2nnc(-c3ccccc3)cc21	1.1%[0.0737 µM]	-4.7%[38.3 µM]	-4.3%	7.94µM*	-5.7%
C/C(N)=C(/C#N)C(=O)CSc1nc(C2CCCCC2)n(-c2ccccc2)n1	20.5%	2.5%[38.3 µM]	-13.8%	-1.2%	31.6µM*
O=C(O)c1ccc(NC(=S)NC(=O)c2ccc(-c3ccccc3)cc2)cc1	/	0.4%	/	-2.1%	8.91µM*
CCOc1cc2c(cc1/C=C1/NC(=O)N(CC(=O)OC)C1=O)OCO2	/	-2.3%	/	3.5%	11.2µM*
Cc1ccc(OC(C)C(=O)N2CCN(CCc3ccccn3)CC2)cc1C (stereo not drawn)	23.0%[46 µM]	/	/	/	/
CCc1ccc(NS(=O)(=O)c2ccc3[nH]cc(C(=O)N(C)Cc4ccco4)c(=O)c3c2)cc1	-4.0%	1.1%[38.3 µM]	-14.9%	-3.1%	-6.2%
Cc1ccc(C(=O)OC[C@H]2O[C@H](Cl)C[C@@H]2OC(=O)c2ccc(C)cc2)cc1	/	5.3%	-3.6%	3.3%	3.0%
COc1ccc(CN2CCc3c(c(=O)n4ncc(C(=O)N5CCN(c6ccccc6OC)CC5)c4n3C)C2)cc1	-12.4%[46 µM]	/	/	/	/
O=C(NCCO)/C(=C/c1cccc([N+](=O)[O-])c1)NC(=O)c1ccco1	/	13.3%	/	0.8%	2.8%
OCCN(Cc1ccccc1)Cc1ccc(F)c(F)c1	-10.9%	25.8%[38.3 µM]	5.4%	4.9%	-10.1%
COc1cccc2cc(C(=O)N3CCCCC3C)c(=O)oc12 (stereo not drawn)	-13.2%	-0.2%	15.8µM*	-1.0%	-3.4%
Cc1ccc(C(=O)Nc2ncc3c(Cl)cccc3n2)cc1	0.1%	-1.1%[38.3 µM]	-3.8%	11.2µM*	-6.8%
COC(=O)c1c(NC(=S)Nc2ccc(F)cc2[N+](=O)[O-])sc2c1CCCCC2	6.1%	/	/	/	3.98µM*
SMILES	LMNA splice mod	IMPase Li cell	HPGD block	Luc counter	ALDH1A1 block
C=CCNC(=S)Nc1sc2c(c1C(=O)OCC)CC(C(C)C)OC2 (stereo not drawn)	-25.6%	-24.7%[38.3 µM]	-29.1%	-4.1%	11.2µM*
O=C1c2ccccc2C(=O)c2c(Nc3cc4c5c(ccc6c7ccc8c9c(cc(Nc%10cccc%11c%10C(=O)c%10ccccc%10C%11=O)c(c3c56)c97)-c3ccccc3C8=O)C(=O)c3ccccc3-4)cccc21	/	2.2%	-4.1%	-3.6%[7.66 µM]	-11.6%[13.5 µM]
COc1ccccc1N/C=C1/Sc2cc(Cl)ccc2NC1=O	-15.1%[46 µM]	1.8%	/	2.9%	?
Cc1ccc(-n2c(SC3CCOC3=O)nc3ccccc3c2=O)cc1 (stereo not drawn)	/	0.8%	/	0.6%	-12.8%
Cc1ccc(-n2c(=S)[nH]c3nc4c(cc3c2=O)COC(C)(C)C4)cc1	-1.2%	2.3%	-0.5%	-0.1%	?
O=C(O)c1ccc(C(=O)c2ccc3c(c2)C(=O)N(Cc2ccco2)C3=O)cc1	12.2%	16.4%[38.3 µM]	8.91µM*	-1.7%	11.2µM*
Cc1ccc(Nc2nnc(SCc3cc(=O)n4ccsc4n3)s2)c(C)c1	3.3%	15.3%[38.3 µM]	-16.2%	-5.9%	?
O=C(CSCc1ccc(Cl)cc1)NN=C1CCCCCC1	-3.3%	6.0%	-14.0%	0.2%	14.1µM*
Cn1cccc1/C=C1\CCC/C(=C\c2cccn2C)C1=O	?	35.7%[38.3 µM]	-1.0%	-1.9%	7.94µM*
CCCc1cc(=O)[nH]c(SCC(=O)Nc2sc3c(c2C#N)CCC(C)C3)n1 (stereo not drawn)	-22.4%[46 µM]	4.1%	/	-1.5%	22.4µM*
Cc1nnsc1C(=O)N1CCC(C(=O)c2ccccc2)CC1	/	/	/	/	-19.9%
Cc1onc(-c2ccccc2Cl)c1C(=O)NC(=S)Nc1ccc(C(C)C)cc1	-5.3%[46 µM]	/	/	/	20µM*
CC(CCc1ccco1)NC(=O)CSc1cc(=O)n(C)c2ccccc12 (stereo not drawn)	6.9%	-5.2%[38.3 µM]	25.1µM*	-4.4%	?
CO[C@@H]1COC(=O)C/C=C\[C@@H](C)[C@H](OC)COC(=O)[C@@H](C)COC(=O)C/C=C\[C@H]1C	/	/	/	/	10.9%[13.5 µM]
COc1ccc(/C=N\NC(=O)CNC(=O)C(c2ccccc2)c2ccccc2)cc1[N+](=O)[O-]	?	8.5%	-12.5%	1.3%	11.2µM*
COc1ccc(C2CC(=O)C3=C(C2)Nc2ccccc2N(C(=O)C2CC2)C3c2cccnc2)cc1OC (stereo not drawn)	-1.3%	-9.9%[38.3 µM]	-20.9%	1.4%	14.1µM*
COC(=O)c1cc(C(=O)Nc2ccc(S(=O)(=O)NC(C)(C)C)cc2)cc([N+](=O)[O-])c1	-1.2%	3.7%	17.8µM*	-0.4%	14.1µM*
C=C(Cl)COc1cc(C)cc2oc(=O)cc(CC)c12	10.9%	21.8%[38.3 µM]	?	0.5%	?
Cc1cc(C)c(NC(=O)CSc2nc3ccc(NC(=O)CSc4nnnn4-c4ccccc4)cc3s2)c(C)c1	2.1%	1.3%	-17.5%	1.6%	?
CCNC(=S)NNC(=O)c1cc(-c2cccc(C)c2)nc2ccccc12	?	13.9%[38.3 µM]	-9.1%	12.6µM*	?
Cc1ccc(CCC(=O)Nc2ccc(S(N)(=O)=O)cc2)o1	5.2%	23.3%[38.3 µM]	-25.5%	1.5%	14.1µM*
CC(=O)Nc1sc(C)c(C)c1C(=O)OC(C)C	1.7%	2.4%	-15.8%	-1.7%	22.4µM*
CCOC(=O)c1c(NC(=O)c2ccccc2Br)sc2c1CCc1ccccc1-2	-5.8%	33.4%[38.3 µM]	14.1µM*	0.4%	?
CN1CCN(C(=O)c2cc(-c3cccc(Cl)c3)on2)CC1	3.0%	/	/	/	4.47µM*
